Values joined by “and” are separate entries in the source; they are usually repeats but may differ in a detail not shown here. Equal entries are not always repeated. Hit rate of the full screen: of about 330,000 compounds, about 1,100 (0.33%) were called active. No stated cut-off is given here; in the data, active means inhibition above about 35%; inactive means the rest. The entries come from a sample that favours actives as a whole. Where a structure was tested more than once in an assay, its records may differ in their call.
Assay: inhibitors of PMA/ionomycin-induced NF-kB reporter, 697 cells, primary screen, B-cell NF-kB inhibitor project, cell-based, luminescence, uHTS (AID 435022)
Conditions: 697 B-cell NF-kB luciferase reporter, 16 h, at 4 µM, stronger effect = higher value

SMILES | inhibition
CC(=O)c1nc(N2C(=O)C3CC=C(C)CC3C2=O)sc1C (centres undefined) | 23.1% (inactive)
S=C(c1ccc(-c2ccccc2)o1)N1CCCCC1 | -134% (inactive)
O=C(CSC1=NS(=O)(=O)c2cc(F)ccc2N1)Nc1ccccc1F | 1.35% (inactive)
Cc1ccnc2nc(C(=O)OCC(=O)N(CC(C)C)CC(C)C)nn12 | 6.38% (inactive)
CN1CC(c2ccccc2)C2(COc3ccccc3C2=O)C12C(=O)Nc1ccccc12 (centres undefined) | 11.7% (inactive)
CCOC(=O)C1CCN(C(=O)C2(NC(=O)Nc3cccc(F)c3)CCCCC2)CC1 | 14% (inactive)
COc1ccc(C(=O)NC2CCCc3c2cnn3-c2cccc(C)c2C)c(OC)n1 (centres undefined) | -399% (inactive)
CCCCCCCCCCOC(=O)C[N+](C)(C)CC1CCCCC1O (centres undefined) | 10.5% (inactive)
CCN1/C(=C\c2ccc3ccccc3[n+]2CC)Sc2cc(C)ccc21 | 65% (active)
Cn1nccc1C(=O)NC1CCCc2c1cnn2-c1ccc(F)cc1F (centres undefined) | 36.2% (active)
O=C(C(NS(=O)(=O)c1cccc2nsnc12)c1ccccc1)N1CCN(c2ccccc2)CC1 (centres undefined) | -0.239% (inactive)
CC(=O)Nc1ccc(C(=O)CSc2nnc(Cc3ccccc3)o2)cc1 | 8.22% (inactive)
COc1ccc(CNC(=O)C2CCC(CNc3c(N4CCOCC4)c(=O)c3=O)CC2)cc1 (centres undefined) | -4.3% (inactive)
CC1CCN(S(=O)(=O)c2ccc3c(c2)n(C)c(=O)n3C)CC1 | 7.77% (inactive)
COc1ccc(CNC(=O)[C@@H]2CC=C[C@@H]3CCN(C4CC4)C(=O)[C@@H]32)cc1 | 37.2% (active)
O=C(NC(Nc1nc2ccc([N+](=O)[O-])cc2s1)(C(F)(F)F)C(F)(F)F)c1ccccc1 | 99.5% (active)
COc1ccc(/C=C2\SC(=S)N(CCC(=O)Nc3ccccn3)C2=O)cc1OC | 47.5% (active)
O=C1/C(=C/c2ccc(F)cc2)SC(=S)N1CCCC(=O)N1CCCCC1CCO (centres undefined) | -3.3% (inactive)
COc1cc(F)c(C2=CC(=O)CC(C)(C)C2)cc1F | 4.27% (inactive)
CN(CC(=O)NCc1ccncc1)S(=O)(=O)c1ccc(Br)cc1 | 12.7% (inactive)

SMILES | inhibition
COc1ccc(NC(=O)c2sccc2SCC#N)cc1 | 0.298% (inactive)
COc1ccc(C(=O)n2nc(-c3ccc(C)cc3)nc2N)cc1OC | 7.38% (inactive)
CN(C(=O)CC(NC(=O)c1ccccc1)(c1ccccc1)c1ccccc1)c1ccccc1 | 12% (inactive)
COC(=O)C1=C(C(=O)c2ccc(C)cc2)C(c2ccccc2)n2nnnc2N1 (centres undefined) | 36.7% (active)
CCn1c(O)c(N=NC(=O)c2cccc(S(=O)(=O)N3CCCCC3)c2)c2ccccc21 | -4.54% (inactive)
O=c1cc(-c2ccccc2)nc(N2CCCCC2)[nH]1 | 11.5% (inactive)
COc1cc2c(cc1OC)CN(C(=O)c1cc(=O)c3ccccc3o1)CC2 | -14.7% (inactive)
CCOc1ccc(C(=O)CCC(=O)NC2=NCCS2)cc1 | 21.2% (inactive)
CN1CCN(C(=O)CCc2nc(-c3ccc(Cl)cc3)no2)CC1 | -2.08% (inactive)
CCOc1ccc(/C=C2\SC(=S)N(NC(=O)c3ccncc3)C2=O)cc1OC | -7.88% (inactive)
CNc1ccc([N+](=O)[O-])cc1C(=O)O | -7.67% (inactive)
Cc1cnc(C(=O)Oc2cccc(Cl)c2Cl)cn1 | 9.86% (inactive)
COc1ccc2cc(CCl)c(Cl)nc2c1 | -1.58% (inactive)
COc1ccc(CNC(=O)C2CCN(S(C)(=O)=O)CC2)cc1 | 3.89% (inactive)
CC(=O)Nc1nc(C)c(Cc2ccccc2)c(=O)[nH]1 | 16.1% (inactive)
Cc1n[nH]c(C)c1S(=O)(=O)N1CCCC(C(=O)Nc2ccc(Br)cc2)C1 (centres undefined) | -12.3% (inactive)
CCOC(=O)C1CCN(C(=O)CSc2cc(=O)n(C)c3ccccc23)CC1 | 25% (inactive)
COc1ccc(CNC(=O)CNC(=O)c2sc3ccccc3c2Cl)cc1OC | 35% (active)
O=C(O)COc1ccc(-c2nccc(-c3cccs3)n2)cc1 | 73.8% (active)
Cc1ccc(C(=O)C[n+]2cc(-c3ccccc3)n3c2CCCCC3)cc1 | 38.8% (active) and 16% (inactive)

SMILES | inhibition
Cc1c(Cl)cnc(NC(=O)COC(=O)C2CCCC2)c1Cl | 2.7% (inactive)
Cc1ccc(Cn2c(SCC(=O)N/N=C/c3ccccc3OCC(=O)O)nc3ccccc32)cc1 | 3.74% (inactive)
Cn1c(=O)n(C)c2cc(C(=O)Nc3ccc4c(c3)OCO4)ccc21 | 37.8% (active)
COc1ccc(CNC(=O)Cc2ccc(-c3ccccc3)cc2)cc1OC | 8.2% (inactive)
COc1ccc(OCC(=O)NN2Cc3ccccc3C2=N)cc1 | 0.554% (inactive)
C=CC1=C(C(=O)O)N2C(=O)[C@@H](NC(=O)/C(=N/OCC(=O)O)c3csc(N)n3)[C@H]2SC1 | 21.7% (inactive)
Cc1ccc(C)c(NC(=O)CN(C)C(=O)COc2ccc3ccccc3c2)c1 | 1.04% (inactive)
Cc1ccc(C)n1-c1ccncc1 | 8.79% (inactive)
Cc1ccc(O)c(NC(=S)NC(=O)COc2ccc(Br)cc2)c1 | -17.9% (inactive)
COc1ccc(C(=O)NC2CC(C)(C)Cc3c2cnn3-c2ccccc2C)o1 (centres undefined) | 4.57% (inactive)
Cn1c(=O)c2c(nc(N3CCCCCC3)n2CC(O)COc2ccc(Cl)cc2)n(C)c1=O (centres undefined) | -3.4% (inactive)
CCOc1cc(C(=O)N2CCc3cc(OC)c(OC)cc3C2)ccc1OC(F)F | 39.7% (active)
CC1CN(C(=S)Nc2ccc(Br)cc2Cl)CC(C)O1 (centres undefined) | -8.08% (inactive)
Clc1ccc(C[n+]2cc(-c3ccccc3)n3c2CCC3)cc1 | -17.7% (inactive)
O=Cc1c(NCCCN2CCCC2=O)c2ccccc2[nH]c1=O | 4.36% (inactive)
O=C(O)c1ccc(COc2c(F)c(F)cc(F)c2F)o1 | 4.23% (inactive)
CC1(C)Cc2c(cnn2-c2cccc(F)c2)C(NC(=O)c2cc[n+]([O-])cc2)C1 (centres undefined) | -12.6% (inactive)
CC(C)(C)c1cnnn1-c1ccc([N+](=O)[O-])cc1 | 12.8% (inactive)
COc1cc2c(cc1OC)CN(C(=O)c1ccc(S(=O)(=O)N3CCCCCC3)cc1)CC2 | 22.3% (inactive)

Source: PubChem BioAssay AID435022 (Sanford-Burnham Center for Chemical Genomics, 2010)
